Screening results from PubChem.
This is a sample that favours compounds with a hit; in the whole collection about 3.5% have one here.
FBW7 activator: human FBW7 E3 ligase activation, primary screen; AlphaScreen FBW7–phospho-cyclin E peptide binding, activator screen; normalized activity (activation), % at 26.1 µM; actives 0.13% (n = 650,000); AID 1259310; in the data active = normalized activity above about 1.9%;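 also: purified mutant Fbw7 with reduced substrate affinity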
MITF primary: human MITF inhibition, primary screen | AlphaScreen MITF homodimerization, bead proximity signal | O75030 | inhibition, % at 2.6 µM | AID 1259374 | actives 0.91% (n = 650,000); in the data active = inhibition above about 50%
GPR151 ag: activates the human receptor GPR151. Q8TDV0. actives 1% (n = 650,000). AID 1508602. activation, % at 11.2 µM. PathHunter beta-arrestin GPR151 cells, luminescence; in the data active = activation above about 4.9%
TEAD-YAP block: TEAD-YAP interaction inhibition. inhibition, % at 9.12 µM. actives 1.4% (n = 640,000). AID 1259422. HEK-TIYL cells, TEAD-Gal4/YAP UAS-luciferase luminescence; in the data active = inhibition above about 32%
GPR151 confirm: human GPR151 activation, confirmation screen; shares compounds with GPR151 ag; activation, % at 11.2 µM; GPR151 PathHunter beta-arrestin cells, luminescence, 90 min; % of EA-reagent control over plate median; 6,700 tested, under 10 active;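 active = mean percent activation across replicates above the confirmation screen cutoff of 4.91%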
GPR119 counter: GPR119 activation, counter-screen for GPR151 activators. actives 0.3% (n = 6,700). GPR119 PathHunter beta-arrestin cells, luminescence, 90 min; 0 = compound-well median, 100 = enzyme-acceptor control. shares compounds with GPR151 ag. activation, % at 11.2 µM. AID 1508611;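 active = mean percent activation in the counterscreen above 29.09%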;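 also: counterscreen on off-target GPR119 to flag nonselective hits from the GPR151 activator screen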
Large screens that a line does not name were inactive (follow-up assays come after a bar, where shown).

O=C(Cc1cccs1)Nc1nnc(SCc2ccccc2)s1	GPR151 ag 5.1 | GPR151 confirm inactive | GPR119 counter inactive
O=C1C(Cl)=C(Cl)C(=O)N1c1ccc(I)cc1	none
CCOC(=O)CCc1c(C)nc2nc(CNC(=O)c3ccccc3)nn2c1C	GPR151 ag 5.2 | GPR151 confirm inactive | GPR119 counter inactive
CC1=C(C(=O)OCCc2ccccc2)C(c2ccc(O)cc2)NC(=O)N1 (stereo not given)	none
O=C(NCCc1ccccc1)C1CC(=O)N(c2ccc(Br)cc2)C1 (stereo not given)	GPR151 ag 5.5 | GPR151 confirm inactive | GPR119 counter inactive
COc1ccccc1CCNCc1c(C(=O)O)n(C)c2cc(C)ccc12	GPR151 ag 9.8 | GPR151 confirm inactive | GPR119 counter inactive
Cc1ccc(OCC(=O)N/N=C/c2cccc(O)c2)cc1C	none
CCOc1ccccc1-n1nnnc1SCC(=O)NC(C)(C)C	GPR151 ag 6.9 | GPR151 confirm inactive | GPR119 counter inactive
O=C(NNC(=O)c1ccc(Cl)s1)Nc1ccc2c(c1)OCO2	GPR151 ag 5.2 | GPR151 confirm inactive | GPR119 counter inactive
O=C(Nc1cccc(N2CCC(NCc3cccnc3)CC2)c1)C1CC1	GPR151 ag 5.5 | GPR151 confirm inactive | GPR119 counter inactive
CS(=O)(=O)N1CCC(C(=O)N2CCC(O)(c3ccccn3)CC2)CC1	GPR151 ag 11.0 | GPR151 confirm inactive | GPR119 counter inactive
CCOC(=O)Cn1ncc2c3sc(C)cc3n(C)c2c1=O	none
COc1ccc(OCC2c3cc(OC)c(OC)cc3CCN2C(=O)c2ccc(C)cc2)cc1 (stereo not given)	none
O=C(COc1ccccc1Cl)N/N=C/c1ccc(F)cc1	none
COc1ccc(NC(=O)CSc2nccn(-c3ccc(F)cc3)c2=O)c(OC)c1	none
O=C1C(c2ccc(F)cc2)N(C2CCCCCCC2)C(=O)CN1C1CCCCCC1 (stereo not given)	GPR151 ag 8.2 | GPR151 confirm inactive | GPR119 counter inactive
Cc1cc(C(=O)Nc2ccc(F)cc2F)no1	GPR151 ag 6.5 | GPR151 confirm inactive | GPR119 counter inactive
CSc1nnc(-c2ccco2)n1-c1ccccc1	GPR151 ag 5.1 | GPR151 confirm inactive | GPR119 counter inactive
O=C(CSCc1c(Cl)cccc1Cl)N1CCCCC1	GPR151 ag 6.1 | GPR151 confirm inactive | GPR119 counter inactive
CC1(C)CC(NC(=S)Nc2ccccc2F)CC(C)(C)N1	GPR151 ag 8.3 | GPR151 confirm inactive | GPR119 counter inactive
c1ccc(-c2cc3c(NCc4ccc5c(c4)OCO5)ncnc3s2)cc1	none
O=C(Nc1c2c(nn1-c1ccc(F)cc1)CS(=O)(=O)C2)C1(c2ccc(Cl)cc2)CCCC1	GPR151 ag 5.1 | GPR151 confirm inactive | GPR119 counter inactive
O=C(c1ccc(Cl)cc1)c1cc(NC(=O)c2cc(Br)cc(Br)c2O)ccc1Oc1ccc(Cl)cc1	GPR151 ag 9.6 | GPR151 confirm inactive | GPR119 counter inactive
COc1cc([N+](=O)[O-])ccc1NC1OC(=O)c2ccccc21 (stereo not given)	none
C[C@@H](NC(=O)N[C@H]1C[C@H]2C(=O)N[C@H](CO)C(=O)N2C1)c1ccccc1	GPR151 ag 7.6 | GPR151 confirm inactive | GPR119 counter inactive
Cc1ccc(S(=O)(=O)N2CCCCC2CC(=O)Nc2nccs2)cc1 (stereo not given)	none
CCOc1ccccc1C1C(C(N)=O)=C(C)Nc2nc(-c3cccc(Cl)c3)nn21 (stereo not given)	none
COc1ccccc1/C=C/CN1CCNC(=O)C1CC(=O)NC1CCOCC1 (stereo not given)	GPR151 ag 4.9 | GPR151 confirm inactive | GPR119 counter inactive
CCOC(=O)c1c(NC(=O)CN2CCOCC2)sc(C)c1C	none
COCCNC(=O)c1ccc(OC)cc1	GPR151 ag 4.9 | GPR151 confirm inactive | GPR119 counter inactive
COc1ccc(C(=O)CC2(O)C(=O)N(C(C)C)c3ccccc32)cc1 (stereo not given)	GPR151 ag 11.6 | GPR151 confirm inactive | GPR119 counter inactive
COC(=O)c1c(C)oc2cc(Br)c(OCc3cc(C)ccc3C)cc12	none
CC(C)CCNC(=O)CSc1nc2ccsc2c(=O)n1CCCC(=O)NCCc1ccccc1	none
COc1cccc(CC(=O)N2CCC3(CC2)OCc2ccccc2O3)c1	none
O=C(COc1ccccc1Cl)NC1CCCCCC1	GPR151 ag 4.9 | GPR151 confirm inactive | GPR119 counter inactive
CN1CCN(c2c(F)cc3c(=O)c(C(=O)O)cn4c3c2OCN4C)CC1	none
O=C(Nc1cccc(Cl)c1)c1ccc(F)c(S(=O)(=O)N2CCc3ccccc3C2)c1	GPR151 ag 5.4 | GPR151 confirm inactive | GPR119 counter inactive
O=C(Nc1nccs1)c1cn(-c2ccccc2)nc1-c1ccc(Br)cc1	none
COc1ccc([N+](=O)[O-])cc1NC1CC(=O)N(c2c(C)cccc2C)C1=O (stereo not given)	none
O=C(c1cccc(F)c1F)N1CCCCCC1	GPR151 ag 4.9 | GPR151 confirm inactive | GPR119 counter inactive
COC(=O)C1=CN(C(C)C)C=C(C(=O)OC)C1c1cccc(OC)c1	none
COc1ccc(-c2csc3ncnc(SCc4c(C)noc4C)c23)cc1	GPR151 ag 8.1 | GPR151 confirm inactive | GPR119 counter inactive
Cc1cc(NC(=O)CN2CCN(c3ccccc3)CC2)ccc1Br	none
COc1ccc(N2C(=O)CC(NC34CC5CC(CC(C5)C3)C4)C2=O)cc1 (stereo not given)	GPR151 ag 5.5 | GPR151 confirm inactive | GPR119 counter inactive
COc1ccc(C(=O)NCC(=O)OCc2ccc([N+](=O)[O-])cc2)cc1	GPR151 ag 8.1 | GPR151 confirm inactive | GPR119 counter inactive
O=C(Cn1cnc2ccccc21)N1CCC(Cn2cccn2)CC1	none
COc1ccc(-c2ncc(C(=O)NCCN(C(C)C)C(C)C)s2)cc1	GPR151 ag 7.8 | GPR151 confirm inactive | GPR119 counter inactive
Cc1ccc2c(c1)CC(C)N2S(=O)(=O)c1nnc(NC(=O)c2ccccc2F)s1 (stereo not given)	GPR151 ag 8.5 | GPR151 confirm inactive | GPR119 counter inactive
CC(Sc1nnc(NC(=O)c2ccccc2)s1)c1nc2ccccc2c(=O)[nH]1 (stereo not given)	GPR151 ag 5.7 | GPR151 confirm inactive | GPR119 counter inactive
CN(CC(=O)NC1CCCc2ccccc21)S(=O)(=O)c1ccc(Br)s1 (stereo not given)	GPR151 ag 11 | GPR151 confirm inactive | GPR119 counter inactive
O=C(c1cc(Cl)ccc1[N+](=O)[O-])n1cnc2ccccc21	none
COc1ccccc1NC(=O)Cn1c(C)cc(=O)c2cccc(C)c21	none
CN(C)c1ccc(NC2=CC(=O)N(Cc3ccco3)C2=O)cc1	GPR151 ag 5.1 | GPR151 confirm inactive | GPR119 counter inactive
O=C1CCCN1CCn1cnc2c(Nc3ccc(N4CCOCC4)cc3)nc(Nc3ccc(-n4ccnc4)cc3)nc21	GPR151 ag 5.9 | GPR151 confirm inactive | GPR119 counter inactive
